Reference: ChEMBL document CHEMBL1961873, “Compounds: GSK PKIS; Assays: Nanosyn kinase panel” (2012)
Where “and” joins values, the source holds several entries; their conditions need not be identical. Identical values can stand only once.

biological target: T1, Phosphatidylinositol 4,5-bisphosphate 3-kinase catalytic subunit delta isoform (Homo sapiens) (UniProt O00329); details: at 1 µM;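 note: reported values are mean percent inhibition of PI3K-delta activity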
T1 sequence (whole entry): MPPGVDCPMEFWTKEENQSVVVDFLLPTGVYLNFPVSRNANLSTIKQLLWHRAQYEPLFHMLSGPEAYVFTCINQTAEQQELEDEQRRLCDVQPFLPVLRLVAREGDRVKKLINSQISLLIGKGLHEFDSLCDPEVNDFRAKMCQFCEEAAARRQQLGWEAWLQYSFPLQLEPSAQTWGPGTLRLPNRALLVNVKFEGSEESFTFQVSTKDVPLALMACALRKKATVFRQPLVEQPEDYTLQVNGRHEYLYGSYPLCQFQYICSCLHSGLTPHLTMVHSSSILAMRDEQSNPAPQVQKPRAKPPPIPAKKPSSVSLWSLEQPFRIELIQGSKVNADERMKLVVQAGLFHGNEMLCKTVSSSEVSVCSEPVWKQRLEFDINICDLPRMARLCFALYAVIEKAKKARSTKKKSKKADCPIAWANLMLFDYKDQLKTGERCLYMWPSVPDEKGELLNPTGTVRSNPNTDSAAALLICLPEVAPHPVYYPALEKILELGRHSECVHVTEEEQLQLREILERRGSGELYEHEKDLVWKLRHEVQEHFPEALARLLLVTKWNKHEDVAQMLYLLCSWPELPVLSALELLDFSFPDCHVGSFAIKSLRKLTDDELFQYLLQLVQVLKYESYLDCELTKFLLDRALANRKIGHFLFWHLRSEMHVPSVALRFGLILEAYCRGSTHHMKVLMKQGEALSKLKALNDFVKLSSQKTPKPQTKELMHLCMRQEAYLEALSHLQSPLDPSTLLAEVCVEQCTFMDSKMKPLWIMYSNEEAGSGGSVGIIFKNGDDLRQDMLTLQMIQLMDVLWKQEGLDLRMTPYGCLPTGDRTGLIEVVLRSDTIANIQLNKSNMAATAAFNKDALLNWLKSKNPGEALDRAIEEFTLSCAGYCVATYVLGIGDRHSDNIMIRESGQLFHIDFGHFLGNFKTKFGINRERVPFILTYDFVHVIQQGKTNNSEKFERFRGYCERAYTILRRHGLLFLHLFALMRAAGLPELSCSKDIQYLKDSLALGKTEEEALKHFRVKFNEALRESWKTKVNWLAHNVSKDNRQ

Row | Compound | inhibition
1 | O=C(O[C@H]1CN[C@H](C#Cc2cc3ncnc(Nc4ccc5c(cnn5Cc5ccccc5)c4)c3s2)C1)N1CCOCC1 | 9.02%
2 | Cn1c(-c2nonc2N)nc2cnccc21 | 1.72%
3 | Nc1ncnc2occ(-c3ccc(NC(=O)Nc4cc(C(F)(F)F)ccc4F)cc3)c12 | 2.46% and -0.2%
4 | O=C(Nc1n[nH]c2nnc(-c3cccnc3)cc12)C1CC1 | 1.67%
5 | COc1ccc2ncn(-c3cc(O[C@H](C)c4ccccc4C(F)(F)F)c(C(N)=O)s3)c2c1 | 12.2%
6 | CCOc1ccc2c(-c3ccnc(Nc4cc(OC)cc(C(F)(F)F)c4)n3)cnn2n1 | 10.2%
7 | c1ccc(-c2n[nH]cc2-c2ccnc(-c3ccc(OCCn4ccnc4)cc3)c2)nc1 | 1.91%
8 | CCN1CCC(C(=O)Nc2n[nH]c3nnc(-c4cccc(F)c4F)cc23)CC1 | -0.47%
9 | Nc1nonc1-c1nc2cnccc2n1C1CC1 | 2.3% and 9.78%
10 | O=C1Nc2ccccc2/C1=C1\CCc2cc(O)ccc21 | 5.45%
11 | NC(=O)c1ccc2c(-c3ccnc(NCCCO)n3)c(-c3ccc(F)cc3)nn2c1 | 6.2%
12 | NS(=O)(=O)c1ccc(N/N=C2\C(=O)Nc3cccc(CCc4ccncc4)c32)cc1 | 3.61%
13 | FC(F)(F)CNc1nccc(-c2cnn3ncccc23)n1 | 2.05%
14 | COc1ccc(-c2nn3ncccc3c2-c2ccnc(Nc3ccc(F)c(F)c3)n2)cc1 | 1.61%
15 | c1cnn2ncc(-c3ccnc(NCCCN4CCOCC4)n3)c2c1 | 7.98%
16 | COc1cc(Nc2ncc(-c3ccccc3)o2)cc(OC)c1 | 5.83%

Row | Compound | inhibition
17 | CCS(=O)(=O)c1ccc(OC)c(Nc2ncc(-c3cccc(C(C)=O)c3)o2)c1 | -1.96%
18 | COC(=O)Nc1nc2ccc(Oc3ccc(NC(=O)Nc4cc(C(F)(F)F)ccc4F)cc3)cc2s1 | 6.58%
19 | COc1ccc(Nc2ncc(-c3ccccc3)o2)cc1OC | 4.48%
20 | NS(=O)(=O)c1cccc(N/C=C2\C(=O)Nc3ccccc32)c1 | 7.6%
21 | COc1cc(N2CCN(C(C)C)CC2)ccc1Nc1nc(Nc2cccc3ncccc23)c2cc[nH]c2n1 | 4.18%
22 | COc1cc(N2CCN(C(C)C)CC2)ccc1Nc1nc(Nc2cccc(F)c2C(=O)O)c2cc[nH]c2n1 | -3.11%
23 | CN1CCC(C(=O)Nc2n[nH]c3nc(-c4ccc(O)cc4)c(Br)cc23)CC1 | 1.89% and 0.99%
24 | O=C(O[C@H]1CN[C@H](C#Cc2cc3ncnc(Nc4ccc(OCc5cccc(F)c5)c(Cl)c4)c3s2)C1)N1CCOCC1 | 15.8%
25 | CN(C)CCNC(=O)Nc1ccc(N(C)c2ccnc(Nc3ccc(CS(C)(=O)=O)cc3)n2)cc1 | 5.9%
26 | NS(=O)(=O)c1ccc(N/N=C2\C(=O)Nc3ccc(C(=O)NCc4ccncc4)cc32)cc1 | 0.37%
27 | Fc1ccc(Nc2nccc(-c3c(-c4ccc(C(F)(F)F)cc4)nn4ncccc34)n2)cc1F | 2.86%
28 | CC1(C)CC(n2cnc(-c3ccc(F)cc3)c2-c2ccnc(N)n2)CC(C)(C)N1 | 6.91%
29 | Cc1c2ccc(N(C)c3ccnc(Nc4cccc(S(N)(=O)=O)c4)n3)cc2nn1C | 29.9%
30 | CN1CCC(n2cnc(-c3ccc(F)cc3)c2-c2ccnc(NCCO)n2)CC1 | 2.25%
31 | CS(=O)(=O)CCNCc1ccc(-c2ccc3ncnc(Nc4ccc(OCc5ccccc5)cc4)c3c2)o1 | 2.65%

biological target: Phosphatidylinositol 4-kinase beta (Homo sapiens) (UniProt Q9UBF8); details: at 0.1 µM;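 note: values given are mean percent inhibition of PI4K-beta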
Sequence (Q9UBF8 2-816 limits assumed): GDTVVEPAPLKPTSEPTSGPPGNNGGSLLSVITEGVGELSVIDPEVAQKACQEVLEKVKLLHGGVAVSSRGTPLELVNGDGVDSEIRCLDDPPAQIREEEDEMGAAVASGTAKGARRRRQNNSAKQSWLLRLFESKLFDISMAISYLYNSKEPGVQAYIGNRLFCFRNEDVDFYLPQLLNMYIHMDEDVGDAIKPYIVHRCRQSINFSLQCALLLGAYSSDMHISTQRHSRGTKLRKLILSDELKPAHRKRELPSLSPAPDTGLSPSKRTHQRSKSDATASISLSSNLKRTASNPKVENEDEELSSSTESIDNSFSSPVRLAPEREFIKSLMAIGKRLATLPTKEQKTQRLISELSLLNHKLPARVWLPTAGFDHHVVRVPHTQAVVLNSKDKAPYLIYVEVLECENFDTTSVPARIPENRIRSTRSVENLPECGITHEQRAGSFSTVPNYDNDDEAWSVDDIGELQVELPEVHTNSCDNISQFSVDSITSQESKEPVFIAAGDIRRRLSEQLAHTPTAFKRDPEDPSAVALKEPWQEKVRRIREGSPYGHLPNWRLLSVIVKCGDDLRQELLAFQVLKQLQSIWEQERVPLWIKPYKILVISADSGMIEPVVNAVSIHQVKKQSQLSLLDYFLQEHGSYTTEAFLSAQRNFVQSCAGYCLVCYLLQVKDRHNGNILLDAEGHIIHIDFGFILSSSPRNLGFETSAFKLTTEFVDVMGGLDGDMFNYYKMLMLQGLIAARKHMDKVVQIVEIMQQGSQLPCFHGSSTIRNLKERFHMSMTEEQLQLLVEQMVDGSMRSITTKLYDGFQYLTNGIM

Row | Compound | inhibition
32 | O=C(O[C@H]1CN[C@H](C#Cc2cc3ncnc(Nc4ccc5c(cnn5Cc5ccccc5)c4)c3s2)C1)N1CCOCC1 | 1.41%
33 | Cn1c(-c2nonc2N)nc2cnccc21 | 1.38%
34 | Nc1ncnc2occ(-c3ccc(NC(=O)Nc4cc(C(F)(F)F)ccc4F)cc3)c12 | 0.95% and 17.2%
35 | O=C(Nc1n[nH]c2nnc(-c3cccnc3)cc12)C1CC1 | -1.26%
36 | COc1ccc2ncn(-c3cc(O[C@H](C)c4ccccc4C(F)(F)F)c(C(N)=O)s3)c2c1 | -1.47%
37 | CCOc1ccc2c(-c3ccnc(Nc4cc(OC)cc(C(F)(F)F)c4)n3)cnn2n1 | 3.54%
38 | c1ccc(-c2n[nH]cc2-c2ccnc(-c3ccc(OCCn4ccnc4)cc3)c2)nc1 | -2.63%
39 | CCN1CCC(C(=O)Nc2n[nH]c3nnc(-c4cccc(F)c4F)cc23)CC1 | 0.1%
40 | Nc1nonc1-c1nc2cnccc2n1C1CC1 | 0.74% and 1.33%
41 | O=C1Nc2ccccc2/C1=C1\CCc2cc(O)ccc21 | -5.42%
42 | NC(=O)c1ccc2c(-c3ccnc(NCCCO)n3)c(-c3ccc(F)cc3)nn2c1 | -2.18%
43 | NS(=O)(=O)c1ccc(N/N=C2\C(=O)Nc3cccc(CCc4ccncc4)c32)cc1 | 2.1%
44 | FC(F)(F)CNc1nccc(-c2cnn3ncccc23)n1 | 2.04%
45 | COc1ccc(-c2nn3ncccc3c2-c2ccnc(Nc3ccc(F)c(F)c3)n2)cc1 | -1.35%
46 | c1cnn2ncc(-c3ccnc(NCCCN4CCOCC4)n3)c2c1 | 1.61%
47 | COc1cc(Nc2ncc(-c3ccccc3)o2)cc(OC)c1 | 0.33%

Row | Compound | inhibition
48 | CCS(=O)(=O)c1ccc(OC)c(Nc2ncc(-c3cccc(C(C)=O)c3)o2)c1 | 2.44%
49 | COC(=O)Nc1nc2ccc(Oc3ccc(NC(=O)Nc4cc(C(F)(F)F)ccc4F)cc3)cc2s1 | -2.75%
50 | COc1ccc(Nc2ncc(-c3ccccc3)o2)cc1OC | 2.22%
51 | NS(=O)(=O)c1cccc(N/C=C2\C(=O)Nc3ccccc32)c1 | -1.97%
52 | COc1cc(N2CCN(C(C)C)CC2)ccc1Nc1nc(Nc2cccc3ncccc23)c2cc[nH]c2n1 | 5.9%
53 | COc1cc(N2CCN(C(C)C)CC2)ccc1Nc1nc(Nc2cccc(F)c2C(=O)O)c2cc[nH]c2n1 | 2.44%
54 | CN1CCC(C(=O)Nc2n[nH]c3nc(-c4ccc(O)cc4)c(Br)cc23)CC1 | 2.14%
55 | O=C(O[C@H]1CN[C@H](C#Cc2cc3ncnc(Nc4ccc(OCc5cccc(F)c5)c(Cl)c4)c3s2)C1)N1CCOCC1 | -0.81%
56 | CN(C)CCNC(=O)Nc1ccc(N(C)c2ccnc(Nc3ccc(CS(C)(=O)=O)cc3)n2)cc1 | 2.65%
57 | NS(=O)(=O)c1ccc(N/N=C2\C(=O)Nc3ccc(C(=O)NCc4ccncc4)cc32)cc1 | -0.51%
58 | Fc1ccc(Nc2nccc(-c3c(-c4ccc(C(F)(F)F)cc4)nn4ncccc34)n2)cc1F | -3.81%
59 | CC1(C)CC(n2cnc(-c3ccc(F)cc3)c2-c2ccnc(N)n2)CC(C)(C)N1 | 0.64%
60 | Cc1c2ccc(N(C)c3ccnc(Nc4cccc(S(N)(=O)=O)c4)n3)cc2nn1C | 0.59%
61 | CN1CCC(n2cnc(-c3ccc(F)cc3)c2-c2ccnc(NCCO)n2)CC1 | -3.16%
62 | CS(=O)(=O)CCNCc1ccc(-c2ccc3ncnc(Nc4ccc(OCc5ccccc5)cc4)c3c2)o1 | 0.91%
